Screening data from PubChem.
YopH inh: YopH (Yersinia) phosphatase inhibition; inhibition, % (no concentration beside the values); actives 0.16% (n = 140,000); fluorescence Ex485/Em525; AID 898; in the data active means inhibition above about 50%
RmlC RmlD mix: mixture blocks RmlC and RmlD coupled enzyme activity | RmlC/RmlD coupled enzyme inhibition, 384-well mixture HTS | inhibition, % at 5.5 µM | actives 0.39% (n = 110,000) | AID 1532; in the data active means inhibition above about 30%, passing the limit was not always enough
Active calls of the source: *; · = not tested or not shown; + = active, no number. Most compounds without a hit are left out; they make up all but 0.44% or so of the library.

SMILES	YopH inh	RmlC RmlD mix
Cc1ccc(NC2=C(NCCO)C(=O)c3ccccc3C2=O)cc1	89.1*	·
CCOc1ccccc1C1C(C#N)=C(N)Nc2onc(-c3ccccc3)c21 (centres undefined)	65.2*	-6.2
O=C1C(Nc2ccccc2)=C/C(=N/S(=O)(=O)c2cccs2)c2ccccc21	-12.8	·
O=C(NCc1cccnc1)[C@@H]1CC=C[C@@H]2CCN(Cc3ccccc3)C(=O)[C@@H]21	·	7.8
COc1ccccc1NC(=O)c1sc2ncn(Cc3ccc(C)cc3)c(=O)c2c1C	-31.2	36.5
CCc1cc[n+](C2=C([O-])c3ccccc3C(=O)/C2=N\S(=O)(=O)c2cccs2)cc1	68.5*	·
C=CCN1c2ccccc2[C@]23C[C@@H](C(=O)OC)N(C(=O)NCCC)C2=NC(C(=O)OC)=C(C(=O)OC)[C@H]13	·	9.3
CC1CCC(NC(=O)c2ccc(/C=C3\Oc4ccccc4N(C)C3=O)cc2)CC1 (centres undefined)	-31.5	·
N#Cc1c(N)sc(=S)c2c1CCN(Cc1ccccc1)C2	·	118.7*
COCCCNC(=O)C1CCCN(C(=O)Nc2ccc(OC)cc2)C1 (centres undefined)	53.3*	2.3
COCCCNC(=O)CC(NS(=O)(=O)c1ccc(C)cc1)c1ccco1 (centres undefined)	-25.8	10.6
CCOC(=O)c1c2c(n(C)c1COC)C(=O)C(=O)c1ccc(Br)cc1-2	80.1*	7.9
CCCc1cc(=O)oc2c(CN3CCCC3)c(O)c(Cl)cc12	-44.5	59.0*
COc1ccc2c(c1)c(=O)cc(C)n2CC(=O)NCc1ccco1	92.6*	-11.0
O=C(O)CCCCC1CCSS1 (centres undefined)	·	73.5*
Cc1cc(=O)[nH]c2c(C)c(Cl)ccc12	-8.9	-9.5
N#Cc1ccccc1Cn1cc(C#N)c2ccccc21	50.6*	-9.0
O=C(NCc1ccccc1)C1=C[C@H](c2ccc(C(F)(F)F)cc2)C[C@H](OCc2ccc(CO)cc2)O1	·	15.6
NNC(=O)c1ccccc1CO	·	-15.6
O=C(/C=C/c1ccc([N+](=O)[O-])cc1)OCC(=O)N1c2ccccc2Sc2ccccc21	53.1*	·
CCn1c(-c2cc(OC)c(OC)c(OC)c2)n[nH]c1=S	95.7*	-11.9
O=C(NCc1ccccn1)C1(C(F)(F)F)C/C(=C\CCO)CCCO1 (centres undefined)	·	9.8
CCOC(=O)c1c(C)[nH]c(C(=O)N/N=C\c2ccccc2Cl)c1C	-2.3	·
Cc1cc(C)cc(SCc2noc(C(=O)NCC3CC3)c2C(=O)NCC2CC2)c1	·	2.6
O=C(Nc1ccccn1)C(=O)N1CCCCC1	-15.1	1.6
SMILES	YopH inh	RmlC RmlD mix
Cn1c(C(=O)N2CCN(C(=O)c3ccco3)CC2)cc2c(=O)n3ccccc3nc21	-28.8	96.4*
COc1ccc(/C=N/NC(=O)C(C)n2cnc3ccccc3c2=O)cc1OC (centres undefined)	67.2*	·
CCOc1ccc(-c2nnc3ccc(SCC(=O)Nc4nc5ccc(C)cc5s4)nn23)cc1	-7.4	·
CCOC(=O)c1ccc(/C=C2/C=C(c3ccccc3)N(c3ccc(Cl)c(C(=O)O)c3)C2=O)cc1	-14.2	·
O=C(NCc1cccc(Br)c1)C1CC2Cn3c(nc4ccccc43)C2N1c1ccccc1 (centres undefined)	·	8.5
CCCc1[nH]nc2c1C(c1ccccc1OCC)C(C#N)=C(N)O2 (centres undefined)	-44.7	-17.3
COc1ccc(-c2nc(N)nc(C)c2Oc2ccccc2Br)c(O)c1	-18.5	5.3
CCN(CC)CCNC(=O)Cc1c(C(=O)O)n(C)c2ccccc12	-12.0	5.1
Cc1nc2ccccc2c(=O)n1NC(=O)c1c(O)c2c(n(CC(C)C)c1=O)CCCC2	83.6*	3.7
O=C1c2ccccc2C(=O)C12OC2c1cccc2ccccc12 (centres undefined)	98.6*	·
CCOC(=O)c1c(C)nc(C)c(C(=O)OCC)c1-c1ccc(Br)cc1	-35.5	·
C=CCn1c(-c2cc(OC)c(OC)c(OC)c2)n[nH]c1=S	1.8	3.2
O=C(O)C1OC(Oc2cc3oc(-c4ccccc4)cc(=O)c3c(O)c2O)C(O)C(O)C1O (centres undefined)	53.2*	-12.0
O=C(Nc1ccc2c(c1)nc1n2CCN(Cc2ccccc2)C1)NC1CCCCC1	-2.0	24.0
COc1ccc(CN2C(=O)c3ccccc3C(/C=N\OCc3ccc(F)cc3)C2=O)cc1 (centres undefined)	59.2*	3.1
Nc1c(NCCC2=CCCCC2)c(=O)[nH]c(=O)n1Cc1ccccc1	-12.6	·
COc1ccc2nc3oc(C(=O)N4CCN(c5cccc(Cl)c5)CC4)cc3cc2c1	-59.8	5.2
O=C(O)c1ccc2c(c1)C(=O)N(c1ncccn1)C2=O	-3.0	·
Nc1cnc(Br)cc1Br	-25.9	·
O=C1C(Cl)=C(NCCCO)C(=O)c2ccccc21	-19.9	8.5
O=C1CCCC2=C1C1(O)C(=O)c3ccccc3C1(O)O2 (centres undefined)	98.8*	13.9
CCc1ccc(C2CC(=O)N3CN(c4ccccc4)CSC3=C2C#N)cc1 (centres undefined)	-21.1	-6.3
CCCCCCc1nc2ccccc2c(=O)n1NC(=O)c1c(O)c2c(n(CC(C)C)c1=O)CCCC2	4.9	-11.7
Cc1c(C)c2cc(Cl)c(O)c(CN3CCCC(C)C3)c2oc1=O (centres undefined)	-49.1	112.5*
CCOC(=O)c1cc2c(nc1N)CC(C)(C)OC2	-8.8	38.9*
SMILES	YopH inh	RmlC RmlD mix
CCCN1CCC(=O)N([C@H](CSc2ccc(Br)cc2)c2ccccc2)CC1	·	11.1
Cc1cccn2c(=O)c3cc(C(=O)N4CCN(C(=O)c5ccco5)CC4)n(C)c3nc12	-12.4	·
CN1C(=O)C(Cc2cccc3ccccc23)C(=O)N(C)C1=O	55.1*	8.0
CCN(C(=O)c1c(C)cc(=O)oc1C)c1ccc2c(c1)OCO2	-33.4	-8.0
N#Cc1cn(Cc2ccccc2)c2ccccc12	0.0	-13.3
CCCNC(=O)c1c(CSc2ccc(Cl)cc2)noc1C(=O)NCc1ccccc1	·	-2.3
C[C@H]1CC[C@]2(O[C@H](CCO)C[C@@H](O)[C@@H]2O)O1	·	-11.8
COc1ccccc1NC(=O)c1sc2ncn(Cc3cccc(C)c3)c(=O)c2c1C	-24.6	65.6*
Cc1cc(-n2c(=O)c(C#N)cc3c(=O)n4ccccc4nc32)no1	-12.8	54.7*
OCC(CO)(CO)N=Cc1c(O)ccc2ccccc12	-38.9	-4.4
CC(=O)n1cc([C@H]2C=C(C(=O)N3CCOCC3)O[C@@H](OCCCCO)C2)c2ccccc21	·	1.7
Cc1cc(=O)[nH]c2c(C)c(N)ccc12	-14.2	58.7*
CCCCCCNC(=O)n1cc(F)c(=O)[nH]c1=O	·	-11.2
CCCCC1=CC2=CC(=O)C(C)(OC(=O)CC)C(=O)C2=CN1CCCCO (centres undefined)	·	8.9
Cc1ccccc1-n1c(=O)c(C#N)cc2c(=O)n3ccccc3nc21	-18.4	123.1
COc1ccc2cc(-c3cc(C(=O)OCC(=O)NC4CCS(=O)(=O)C4)c4ccccc4n3)ccc2c1 (centres undefined)	97.0*	·
CCC(NC(=O)OC(C)(C)C)C(=O)Oc1cc(C)cc2oc(=O)c3c(c12)CCC3 (centres undefined)	-0.2	-6.1
COc1ccccc1C1=NOC(C)(c2nnc(-c3cccc(Cl)c3)o2)C1 (centres undefined)	·	4.0
COC(C/C=C/[C@@H](O)COCc1ccccc1)OC	·	9.4
O=C(COC(=O)/C=C/c1ccc([N+](=O)[O-])cc1)NCc1ccccc1	-17.4	·
C=C(C)C(=O)N1CC2(CC(c3cccc(NC(=O)CCCCC)c3)=NO2)C[C@H]1C(N)=O (some centres undefined)	·	5.0
